# The campaign covered roughly 1,400 compounds. About 380 (27%) were called active. The list shows a part of the results. A number with no mark means an inactive call.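 Rule for the calls: active = mean inhibition above 50% across duplicate retests at 10 µM; inactive = the rest.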
# Assay: yeast NALP1 reporter signal suppression – S. cerevisiae, luminescence, single concentration, NALP1 inhibitor project, confirmation (AID 488841);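 note: plate controls were DMSO in galactose medium for no effect and cells in plain SD medium for full effect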
# Details: S. cerevisiae NALP1/ASC/Caspase-1 reporter, beta-gal luminescence; at 10 µM; active compounds read high
row,Structure (SMILES),inhibition
1,Cc1ccc2sc(N(CCCN(C)C)C(=O)CCS(=O)(=O)c3ccccc3)nc2c1C,88.8% (active)
2,Cc1ccc(NC(=O)CNc2ccc(OC(C)C)cc2)cc1,50.8% (active)
3,CN(C)c1ccc(O)c2c1CC1CC3[C@@H](N(C)C)C(=O)C(C(N)=O)=C(O)[C@]3(O)C(=O)C1=C2O (some centres undefined),28.8%
4,COc1ccc(C(=O)C2CCCN(C(=O)Cn3nc(C)cc3C)C2)cc1F (centres undefined),36.5%
5,Cc1ccc(NC(=O)CN(C)C(=O)COc2cccc3cccnc23)cc1,25.3%
6,CCN(C(=O)[C@@H]1CCCN1C(=O)c1cccs1)c1nc2cc(Cl)ccc2s1,46.8%
7,O=C(COc1ccc(Br)cc1Br)NC(=S)Nc1cccc(CO)c1,29.1%
8,Cc1c(Cl)cccc1NC(=O)c1cccc(OC(F)F)c1,53% (active)
9,O=C(NCc1ccc(F)cc1)c1cc(-c2ccco2)on1,33%
10,Cc1ccc(C(=O)O)cc1N=Cc1cc(Br)cc(Br)c1O,59% (active)
11,CC(NC(=O)c1ccc(F)cc1)C(=O)NC1=NCCS1 (centres undefined),22.1%
12,C#C[C@]1(O)CC[C@H]2[C@@H]3CCc4cc(O)ccc4[C@H]3CC[C@@]21C,65.4% (active)
13,Nc1c2c(nc3sc4c(c13)CCCCC4)CCCCC2,40.6%
14,COc1cc(OC)nc(-n2ncc(Br)c(Br)c2=O)n1,50% (active)
15,Cn1c(=O)c2c(nc(Sc3ncccn3)n2Cc2ccccc2Cl)n(C)c1=O,29.4%
16,c1cc2c3c(cccc3c1)NC1(CCCCCC1)N2,13.9%
17,CC1=NN(c2ccc(C)cc2C)C(=O)C1C(c1cccc(O)c1)C1C(=O)N(c2ccc(C)cc2C)N=C1C (centres undefined),38%
18,Cc1ccc2nc(NC(=O)c3ccc4ncsc4c3)sc2c1,30.2%
19,COC(=O)c1sccc1N/N=C(\C)c1ccc(F)c(Cl)c1,22.3%
20,C=CCn1c(=O)c2ccc(C(=O)NCc3ccccc3)cc2n(Cc2ccccc2Cl)c1=O,27%
21,CCOC(=O)c1sc(=S)n(-c2ccc(OC)cc2)c1C,38.4%
22,COC(=O)c1ccc(Cn2cnc3c(cnn3-c3ccc(Cl)cc3)c2=O)o1,34.6%
23,Cc1ccccc1OCC(=O)Nc1cccc(N(C)S(C)(=O)=O)c1,18.4%

row,Structure (SMILES),inhibition
1,c1ccc2c(Nc3nc(N4CCOCC4)c4ccccc4n3)cccc2c1,93.2% (active)
2,Cc1cc(N/N=C/c2cccc(Cl)c2)nc(NCc2ccccc2)n1,44.8%
3,COc1ccc(CCNC(=O)C2CCN(S(=O)(=O)c3ccc(Cl)cc3)CC2)cc1OC,5.6%
4,COC(=O)c1ccccc1NC(=O)N1CCN(C/C=C/c2ccccc2)CC1,39.6%
5,CC(CCc1ccccc1)NC(=O)c1cc2sccc2n1C (centres undefined),46.2%
6,CCCCC(C(=O)NC1CCCC1)N(Cc1ccco1)C(=O)Cn1nnc(-c2ccc(F)cc2)n1 (centres undefined),27.3%
7,O=C(/C=C/c1c[nH]c2ccccc12)c1ccccc1,80.5% (active)
8,CCOC(=O)c1ccc(N2C(=O)C=CC2=O)cc1,89% (active)
9,Cc1ccccc1Cn1c(=N)n(CC(=O)c2ccc([N+](=O)[O-])cc2)c2ccccc21,49.5%
10,COC(=O)c1cc(=O)n(-c2ccccc2)c(=Nc2ccccc2)s1,49.4%
11,Cc1c(-c2nc(N)nc(Nc3ccccc3)n2)oc2ccccc12,37.3%
12,Cc1ccc(C(=O)NCCSCc2ccccc2)cc1[N+](=O)[O-],52.6% (active)
13,O=C(Nc1ccc2nc3ccccc3nc2c1)c1ccccc1,70.2% (active)
14,C=C(C)C1CC=C(C)/C(=N/NC(=O)c2ccoc2C)C1 (centres undefined),27.2%
15,O=C(N/N=C/c1cc(Cl)ccc1O)c1ccc(Br)cc1,43.6%
16,CC(C)NCCOCCOc1ccc(Cl)cc1Br,35.1%
17,COc1cccc(CN2CCC(C(=O)N3CCN(c4ccccc4F)CC3)CC2)c1OC,37.2%
18,O=C(CON=C1c2ccccc2-c2ccccc21)NC12CC3CC(CC(C3)C1)C2,30.6%
19,CNc1ccc(/C=C/C(=O)c2ccc3c(c2)OCCO3)cc1[N+](=O)[O-],52.8% (active)
20,Oc1oc(-c2ccccc2)nc1C=Nc1cccc2ccccc12,40.1%
21,COc1cc2ccccc2c2c1CCCC2=O,27.6%
22,O=C(NCc1cccs1)c1csc2ccccc12,51.3% (active)
23,Cc1c(C(=O)N2CCOCC2)[nH]c2ccc(OCc3ccccc3)cc12,29.4%

row,Structure (SMILES),inhibition
1,Cc1[nH][nH]c(=O)c1C(c1c(C)[nH][nH]c1=O)c1cn(Cc2ccc(Cl)c(Cl)c2)c2ccccc12,35.5%
2,COc1ccc(-c2cn3cccnc3n2)cc1Br,78.5% (active)
3,CSc1nnc(-c2cc3c(s2)-c2ccccc2CC3)o1,56.6% (active)
4,CC1CCN(CCOc2ccc(OCc3ccccc3)cc2)CC1,48.1%
5,Cc1ccc(/C(N)=N/OC(=O)c2ccc(Cl)cc2Cl)cc1,36%
6,COCCCNCCOc1cc(C(C)C)ccc1C,30.8%
7,O=S(=O)(N1CCCCC1)N1CCN(c2ccc(F)cc2)CC1,29.6%
8,CCc1cccc2c(C(=O)COC(=O)c3ccccc3)c[nH]c12,40%
9,CCCCn1cnc2c1c(=O)[nH]c(=O)n2CCCC,21.8%
10,O=C(c1ccc2c(Cl)c3c(nc2c1)CCCC3)N1CCN(c2ccc(F)cc2)CC1,64.8% (active)
11,COC(=O)c1cccc(NC(=O)/C=C/c2ccc3c(c2)OCO3)c1,60.6% (active)
12,O=c1c(F)cn(C2CCCO2)c(=O)n1Cc1c(F)cccc1Cl (centres undefined),26.9%
13,COc1ccc(/C=C\c2onc(C)c2S(=O)(=O)N2CCC(C(=O)NCc3ccco3)CC2)cc1,41.2%
14,CCc1ccc(S(=O)(=O)/N=C2/C=C(Sc3ncn[nH]3)C(=O)c3ccccc32)cc1,86.3% (active)
15,O=C(CSc1nc(-c2ccccc2)cs1)Nc1cccc([N+](=O)[O-])c1,47.1%
16,COc1ccc(N2CCN(CC(=O)NC(=O)NCc3ccco3)CC2)cc1,28.6%
17,O=C(COC(=O)C1(c2ccccc2F)CCCC1)N1CCOCC1,17.6%
18,CCCCCCCCCCCCCCCCn1cc[n+](CC(C)=O)c1,76.5% (active)
19,O=C(c1ccc(F)cc1)c1cn(Cc2ccc(F)cc2)c2cc3c(cc2c1=O)OCCO3,26.4%
20,CC(C)OCCCNC(=O)c1cc2c(=O)n(C)c3ccccc3c2n1C,18.5%
21,O=C1C2C(C(=O)N1/N=C/c1ccc([N+](=O)[O-])o1)C1C=CC2C12CC2 (centres undefined),34.8%
22,CCOC(=O)N1CCN(c2c(NCCOC)c(=O)c2=O)CC1,26.4%
23,O=S(=O)(c1ccc(Br)cc1)N1CCCN(Cc2cccc(F)c2)CC1,59.5% (active)
